Source: PubChem
SARS PLpro yeast = qHTS of Yeast-based Assay for SARS-CoV PLP | 0.19% of 330,000 active | Potency, µM (highest dose often 32.9 µM), for the others: top-dose activity, positive = growth rescue, usual class: activators | S. cerevisiae expressing SARS-CoV PLpro, growth rescue; calls by dose curve; further: 0% is about no effect; nearly all actives have a fitted effect of over 55% in size
AMA1-RON2 inh = qHTS for Inhibitors of AMA1-RON; Towards Development of Antimalarial Drug Lead: Primary Screen; Plasmodium falciparum AMA1 (3D7) - RON2 peptide interaction; AlphaScreen AMA1-biotinylated RON2 peptide binding; Potency, µM (highest dose often 58.2 µM), inactives show at the highest dose activity change, negative = inhibition, hits mostly inhibitors; 0.2% of 360,000 active; AID 720542, 2013;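 further: 0% = vehicle wells and -100% = peptide control; nearly all actives have a fitted effect of over 45% in size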
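AMA1 (3D7) with his tag at 25 nM final met compounds first, then biotinylated RON2 peptide at 25 nM; detection used donor plus acceptor beads, 10 µg/mL apiece, read by AlphaScreen after 30 min at room temperature.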
Pf growth 48h = Primary qHTS for delayed death inhibitors of the malarial parasite plastid, 48 hour incubation | 5.9% of 310,000 active | Potency, µM (highest dose often 28.7 µM), inactives show at the highest dose activity change, negative = inhibition, most hits filed as inhibitors | P. falciparum luciferase growth in erythrocytes, 48 h; further: on the % scale 0 is the no-effect control and ±100 the full control effect
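Here the parasites carry a stable luciferase gene and grow inside erythrocytes in Albumax-based RPMI medium with compound for one erythrocytic cycle. Activity is scored as loss of luminescent signal.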
HCV inhibitor = qHTS Assay for Inhibitors of Hepatitis C Virus (HCV) | Huh7.5.1 HCVcc-Cre infection, luciferase reporter, 44 h | Potency, µM (titrated, usually from 41.8 µM), without a hit: at the highest dose activity change, negative = inhibition, most hits filed as inhibitors | 3.4% of 340,000 active; further: on the % scale 0 is the no-effect control and ±100 the full control effect
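1,000 cells/well; 4 h culture; + compound; + HCVcc-Cre (~0.5 moi); 44 h; luciferase substrate, RT 15 min; read 15 sec.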
Pf growth 96h = Primary qHTS for delayed death inhibitors of the malarial parasite plastid, 96 hour incubation. P. falciparum luciferase reporter growth, 96 h. Potency, µM (series often up to 28.7 µM), inactives show at the highest dose activity change, negative = inhibition, hits mostly inhibitors. 6.9% of 320,000 active; further: on the % scale 0 is the no-effect control and ±100 the full control effect
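Infected RBCs, 2% Hct / 0.05% parasitemia final; luciferase-reporter P. falciparum; cpd 96 h, 37 C, 5% CO2; luciferase detection reagent; luminescence.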
NS1 function inh = qHTS Assay for Inhibitors of Influenza NS1 Protein Function | Potency, µM (titrated, usually from 46.1 µM), for inactives: at the highest dose activity, positive = more growth | 0.4% of 270,000 active; calls by dose curve; further: actives are rising curves; nearly all actives have a fitted effect of over 50% in size
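OD600 was taken as the measure of yeast growth restored by compound in an NS1-expressing S. cerevisiae strain. Cells had been washed out of glucose medium and diluted 1:100 into galactose -URA medium, pH 6.0.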
Starred values were filed as active, the others as inactive; ? = inconclusive; . = no result shown; [ ] = another dose, or the depositor's remark. This is a sample that favours compounds with a hit; in the whole collection about 12% have one here. Unless noted, the call rests on the fitted dose curve; in most records, active means well fitted curve in the direction sought with a large enough effect; inconclusive means small, poorly fitted or top-dose-only effect, or another doubt; inactive means no such curve, though single readings can be large; an effect the other way counts as inactive or inconclusive. Potency means the concentration at half of the fitted maximal effect.

SMILES	SARS PLpro yeast	AMA1-RON2 inh	Pf growth 48h	HCV inhibitor	Pf growth 96h	NS1 function inh
CC(C)(C)OC(=O)N1CCC(C(=O)Nc2cccc(C(=O)NCCCc3ccccc3)c2)CC1	.	-8%	.	4µM*	.	.
Cc1ccccc1CN1CCN(C(=O)CC(C)C)CC1	-7%	8%	31%	-1%	10µM*	-18%
O=C(CCc1nc2ccccc2[nH]1)NCc1ccc2c(c1)OCO2	4%	-3%	8%	-15%[8.37 µM]	-14%	4%
Cc1csc(NC(=O)CCCC(=O)c2ccccc2)n1	-2%	1%	0%	4%	?	-8%
CCCCCCc1ccc(N2C[C@H](Cc3ccccc3)[C@@H](CC(=O)NCc3ccc(OC)cc3)C2=O)cc1	2%	-6%	-63%	2.8µM*	?	-1%
CC(N=C1NS(=O)(=O)c2ccccc21)C(=O)N1CCc2ccccc2C1 (stereo not drawn)	2%	4%	234%	-1%	51%	6%
O=C(Nc1cccc(-c2cccc(F)c2)c1)C1CCN(Cc2ccc(CO)o2)CC1	7%	10%	-6%	?	-10%	1%
CCc1c(C(C)=O)oc2ccc3c(C)cc(=O)oc3c12	0%	0%	?	?	?	8%
Cc1ccc(N=Cc2c(O)n(-c3ccc4c(c3)OCO4)c(=O)c3ccccc23)cc1	-9%	1%	.	?	8.3µM*	18%
CCCCC[C@@H](/C=C/C1C(=O)C=C[C@H]1C/C=C\CCCC(=O)O)OC(C)=O (stereo partly drawn)	.	-1%	.	-6%[8.37 µM]	.	.
Cc1ccc(Nc2nc(N)nc(CN3CCN(Cc4ccc5c(c4)OCO5)CC3)n2)cc1C	0%	-15%	?	?	22%	0%
Cc1cccc(-n2c(O)c(C=Nc3ccc(O)cc3)c3ccccc3c2=O)n1	3%	-8%	-13%	1%	-34%	-1%
Cc1[nH]c2ccccc2c1SCC(=O)N1CCCc2ccccc21	-11%	-17%	-30%	-6%	?	-33%
COc1ccc(CCNC(=O)c2c(O)c3ccccc3[nH]c2=O)cc1OC	-1%	45%	?	-25%	-7%	3%
Cn1cc(/C=C/c2cc[n+](C)cc2)c2cc(F)ccc21	4%	6%	0.26µM*	0.56µM*	0.13µM*	?
Cc1ccc(NC(=O)C2(C)CCN2CCc2ccccc2)cc1 (stereo not drawn)	.	16%	.	.	.	.
COc1ccc(-c2nc(C)ncc2N=Nc2ccccc2)cc1	2%	?	9.3µM*	32µM*	3.7µM*	7%
O=C(N/N=C/c1ccc([N+](=O)[O-])o1)c1cc(-c2ccncc2)nc2ccccc12	-5%	15%	?	10µM*	0.93µM*	10%
O=C(O)c1ccccc1C(=O)OCCCCOC(=O)c1ccccc1C(=O)O	-1%	-8%	-5%	-1%	15µM*	4%
O=C(Nc1ccncc1)Nc1ccncc1	0%	6%	?	9%	31%	.
Cc1c(C)n(Cc2ccccc2)c2ncnc(NN)c12	-4%	40%	8%[0.00184 µM]	11µM*	-8%	-4%
COc1ccc(CCNC(=O)N2c3ccccc3Sc3ccccc32)cc1	.	17%	.	10µM*	.	.
CC(=O)Nc1ccc2c(CSc3nnc(-c4cccnc4)n3-c3ccc(C)cc3C)cc(=O)oc2c1	-15%	-1%	?	-20%	7.4µM*	-30%
CCCc1cc(=O)[nH]c(SCC(=O)N2c3ccccc3CC2C)n1 (stereo not drawn)	2%	-5%	.	13%	.	.
N#Cc1ccccc1S(=O)(=O)N1CCN(C(=O)CN2CCCC2c2cccs2)CC1 (stereo not drawn)	-4%	-11%	9.3µM*	1%	4.7µM*	.
SMILES	SARS PLpro yeast	AMA1-RON2 inh	Pf growth 48h	HCV inhibitor	Pf growth 96h	NS1 function inh
Cn1cnnc1SCc1ccc(C(=O)N=Nc2c(O)n(Cc3ccc(Cl)cc3)c3ccccc23)cc1	2%	-4%	2.3µM*	10µM*	3.7µM*	?
O=C(O)C(Cc1ccccc1)Cc1ccccc1	.	.	.	.	.	-6%
CCc1ccc(Nc2n[n+](-c3ccccc3)c(-c3cc(OC)c(OC)cc3Br)s2)cc1	6%	63%	?	?	12µM*	-2%
O=C(Nc1ccccc1)ON=C1CCCC1	-72%	15%	8.3µM*	12%	?	-28%
COc1ccccc1NC(=O)CSc1nnnn1-c1ccc(F)cc1	2%	-4%	-10%	?	?	3%
O=C(NCCCc1ccccc1)c1cccc(NC(=O)C2CCC2)c1	.	1%	.	?	.	.
Cc1oc2cc3oc(=O)cc(C)c3cc2c1C	-2%	-4%	51%	-9%	34%	-2%
C=CCn1c(CSc2nc3ccccc3s2)nnc1SCC(=O)NCc1cccnc1	13%	1%	?	14%	28%	-8%
O=C1NC(=S)N/C1=C/c1cccc([N+](=O)[O-])c1O	-4%	9%	?	-2%	1.9µM*	-2%
O=C1C(NS(=O)(=O)c2ccccc2)=C(N2CCN(c3ccc(F)cc3)CC2)C(=O)c2ccccc21	5%	18µM*	13µM*	-9%	?	21%
CCOC(=O)c1ccccc1NC(=O)CSc1nnc(Cc2cccn2C)n1-c1ccc(F)cc1	-6%	-1%	?	16%	59%	-6%
Cc1nn(Cc2ccc(F)cc2)c2sc(C(=O)Nc3nccs3)cc12	1%	67%	?	?	?	9%
CCN(CC)C(=O)Cn1c(=O)c2ccccc2n2c(=S)sc(-c3cccc(C)c3)c12	-14%	0%	?	0.56µM*	2.1µM*	1%
c1ccc2c(c1)OCCOCCOCCOCCOc1ccccc1OCCOCCOCCO2	25%	-7%	-24%	?	12µM*	-18%
